The target of test [1] is Acetylcholinesterase (Homo sapiens) (UniProt P22303). Description: Acetylcholinesterase (AChE) small molecule antagonists: enzyme-based qHTS assay (AID 1347397). Further: nearly all actives have a fitted effect of over 55% in size. The settings on record: Potency: AChE enzyme activity inhibition; outcome: AChE enzyme activity inhibition. A digest of the protocol: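 rhAChE 50 mU/mL (dispensed) + cpd or DMSO, 30 min RT; add DTNB/acetylthiocholine cocktail, 10 min RT; colorimetric thiocholine readout. qHTS, 1536-well format.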
Acetylcholinesterase (Homo sapiens), sequence (P22303 whole entry, looked up): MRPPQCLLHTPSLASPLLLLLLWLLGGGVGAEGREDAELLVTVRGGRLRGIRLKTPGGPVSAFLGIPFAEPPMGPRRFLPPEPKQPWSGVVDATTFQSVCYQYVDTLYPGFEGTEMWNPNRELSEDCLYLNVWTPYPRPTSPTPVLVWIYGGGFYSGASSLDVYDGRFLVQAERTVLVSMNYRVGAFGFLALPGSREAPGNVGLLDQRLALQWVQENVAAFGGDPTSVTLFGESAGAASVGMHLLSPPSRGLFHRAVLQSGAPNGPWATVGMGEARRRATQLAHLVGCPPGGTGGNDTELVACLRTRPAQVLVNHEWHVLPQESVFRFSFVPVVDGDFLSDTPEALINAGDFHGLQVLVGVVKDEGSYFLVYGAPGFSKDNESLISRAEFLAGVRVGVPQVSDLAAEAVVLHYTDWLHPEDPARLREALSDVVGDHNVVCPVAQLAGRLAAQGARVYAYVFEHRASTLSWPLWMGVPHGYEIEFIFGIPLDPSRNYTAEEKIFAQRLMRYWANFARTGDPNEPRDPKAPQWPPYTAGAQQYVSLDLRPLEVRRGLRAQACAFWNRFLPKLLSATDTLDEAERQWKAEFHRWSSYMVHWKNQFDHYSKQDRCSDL
For orientation: Quantitative high-throughput screening tests each substance at several concentrations.

The target is the same in test [2]. Description: Acetylcholinesterase (AChE) small molecule antagonists: fluorescence cell-based qHTS assay (AID 1347398). Further: nearly all actives have a fitted effect of over 50% in size. Further: potency means the concentration at half of the fitted maximal effect. Conditions: Potency: AChE activity; outcome: AChE activity. The method, boiled down: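 Read-out is Thiolite Green fluorescence at Ex/Em = 490/520 nm, formed by reaction with thiocholine released when cellular AChE in SH-SY5Y cells hydrolyzes acetylthiocholine. Compounds were preincubated 30 min at 37 C before substrate.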

For test [3] the target is unchanged. Description: Acetylcholinesterase (AChE) small molecule antagonists: enzyme-based qHTS assay with human liver microsomes (AID 1347399). Further: nearly all actives have a fitted effect of over 60% in size. Conditions: Potency: qHTS inhibition; outcome: qHTS inhibition. A digest of the protocol: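 Recombinant human AChE (50 mU/mL in the enzyme mix) and human liver microsomes (0.25 mg/mL final) were preincubated with compound and NADPH (0.25 mg/mL final) for 30 min at 37 C. Acetylthiocholine/DTNB was then added; thiocholine was read colorimetrically after 10 min at room temperature.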

SMILES strings stand for the structures. Values without a mark were called inactive. Records with an inconclusive call do not appear. Active and inactive are the calls of the source. The call rests on the fitted dose curve.

Take `CCN(CC)CCSC(=O)C(c1ccccc1)c1ccccc1`: the Potency entry in test [1], in test [2] and in test [3] was “inactive” in each case.
For the compound `Cc1cc(C)cc(OCC2CNC(=O)O2)c1` (stereo not given), the Potency result in test [1], in test [2] and in test [3] was “inactive” each time.
Regarding `COc1cc(/C=C/C(N)=O)cc(OC)c1OC`, the Potency entry in test [1], in test [2] and in test [3] was “inactive” each time.
As for `Cc1nc2ccc(Cl)cc2[nH]1`, the Potency entry in test [1] and in test [3] was “inactive” in each case. Further, the Potency in test [2] is 25.1 µM (active).
As for `CC(=O)O[C@H]1C[C@@H]2CC[C@@]1(C)C2(C)C`, the Potency result in test [1], in test [2] and in test [3] was “inactive” in each case.
Regarding `Cc1ccc(Cl)cc1`, the Potency result in test [1], in test [2] and in test [3] was “inactive” each time.
With `CCc1cc(Cc2cc(CC)cc(C(C)(C)C)c2O)c(O)c(C(C)(C)C)c1`, the Potency result in test [1], in test [2] and in test [3] was “inactive” each time.
For `COc1ccc(O)cc1`, the Potency entry in test [1], in test [2] and in test [3] was “inactive” throughout.
Turning to `c1cnc2c(n1)CCCC2`, the Potency entry in test [1], in test [2] and in test [3] was “inactive” throughout.
For the compound `C=CCNc1nc(NCC=C)nc(N2CCN(C(c3ccc(F)cc3)c3ccc(F)cc3)CC2)n1`, the result in test [1], in test [2] and in test [3] was inactive.
As for `CC(COc1ccc(C(C)(C)C)cc1)OS(=O)OCCCl` (stereo not given), the Potency entry in test [1], in test [2] and in test [3] was “inactive” in each case.
For the compound `Cc1ccc(C(=O)O)cc1`, the Potency result in test [1], in test [2] and in test [3] was “inactive” each time.
Regarding `CC(=O)CC(C)=O`, the Potency entry in test [1], in test [2] and in test [3] was “inactive” throughout.
As to `CCC(C)(C)CC`, the Potency entry in test [1], in test [2] and in test [3] was “inactive” throughout.
As for `COc1cccc2sc(N)nc12`, the Potency entry in test [1], in test [2] and in test [3] was “inactive” in each case.
For `CC(C)(C#N)c1cc(Cn2cncn2)cc(C(C)(C)C#N)c1`, the Potency result in test [1], in test [2] and in test [3] was “inactive” throughout.
On to `CN(C)Cc1ccccc1`, for which the Potency entry in test [1], in test [2] and in test [3] was “inactive” throughout.
Consider `CC(=O)CCc1ccccc1`, for which the Potency result in test [1], in test [2] and in test [3] was “inactive” each time.
On to `O=C(O)CCCCCCCCC(=O)O`, for which the Potency entry in test [1], in test [2] and in test [3] was “inactive” each time.
On to `O=C(O)Cc1csc(-c2ccc(Cl)cc2)n1`, for which the Potency entry in test [1], in test [2] and in test [3] was “inactive” throughout.
Take `Cn1c(=O)[nH]c2ncn(C)c2c1=O`: the Potency result in test [1], in test [2] and in test [3] was “inactive” in each case.
For `Cc1ccc(C(C)C)cc1`, the Potency entry in test [1], in test [2] and in test [3] was “inactive” throughout.
In the case of `CC(=O)OCCOCCOCCOC(C)=O`, the Potency entry in test [1], in test [2] and in test [3] was “inactive” throughout.
`NNc1nc(-c2ccc([N+](=O)[O-])cc2)cs1`: the Potency result in test [1], in test [2] and in test [3] was “inactive” throughout.
With `C=CC(C)(CCC=C(C)C)OC(=O)/C=C/c1ccccc1` (stereo not given), the Potency entry in test [1], in test [2] and in test [3] was “inactive” in each case.

(Values after PubChem BioAssay (Tox21).)
